{
  "source": "ChEMBL document CHEMBL3988442",
  "about": "“University of Dundee, Small-Polar-MMV Screening Library” (2021)",
  "note": "Screen size: about 69,000 compounds; about 50 (0.07%) showed an effect of 50% or more. The entries come from a sample that favours strong results as a whole.",
  "data": [
    {"target": "Lysine--tRNA ligase (Plasmodium falciparum (isolate 3D7)) (UniProt Q8IDJ8)", "sequence (Q8IDJ8 1-583)": "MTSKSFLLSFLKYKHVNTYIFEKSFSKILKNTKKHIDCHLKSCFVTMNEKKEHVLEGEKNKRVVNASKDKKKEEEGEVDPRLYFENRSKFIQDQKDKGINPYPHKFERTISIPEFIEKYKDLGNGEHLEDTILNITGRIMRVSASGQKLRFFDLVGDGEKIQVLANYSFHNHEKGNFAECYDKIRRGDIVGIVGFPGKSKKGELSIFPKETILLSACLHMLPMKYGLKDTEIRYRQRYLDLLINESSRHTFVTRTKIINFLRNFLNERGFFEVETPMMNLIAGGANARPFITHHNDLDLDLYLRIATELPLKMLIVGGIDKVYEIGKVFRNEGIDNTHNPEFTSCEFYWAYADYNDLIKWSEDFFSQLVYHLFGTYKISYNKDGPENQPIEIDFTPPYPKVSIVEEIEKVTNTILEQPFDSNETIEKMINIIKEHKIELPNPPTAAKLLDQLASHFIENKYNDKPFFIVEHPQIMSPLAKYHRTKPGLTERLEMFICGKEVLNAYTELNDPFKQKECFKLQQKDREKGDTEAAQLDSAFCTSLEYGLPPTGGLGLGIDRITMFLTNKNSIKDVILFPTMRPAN", "assay": "Pf-KRS-1 (Lysyl-RNA Synthetase-1, KRS-1, cytosolic KRS) from Plasmodium falciparum. Inhibitor assay, 384 well plate, luminescence read.", "type": "functional", "set-up": "scale not given: in the data most compounds retested in dose-response had high values", "conditions": "30 µM", "units": {"Percent Effect": "%"}, "values": [
      {"smiles": "CN(Cc1ccco1)[C@@H]1CN(CC2CCOCC2)C[C@@H]2CCCO[C@@H]21", "Percent Effect": -0.34},
      {"smiles": "CCc1ncc2c(n1)CN(CC1CCCCO1)CC2", "note": "(stereo not given)", "Percent Effect": 17.1},
      {"smiles": "COCC(=O)N1CCN(S(=O)(=O)c2ccccc2)[C@H]2CS(=O)(=O)C[C@H]21", "Percent Effect": 2.66},
      {"smiles": "Cc1cc(=O)n(C)cc1NC(=O)Cc1cc(F)ccc1F", "Percent Effect": 69.1},
      {"smiles": "CCCn1cc(NC(=O)c2ccc(S(C)(=O)=O)cc2)ccc1=O", "Percent Effect": 79.3},
      {"smiles": "CN1CCC(N2Cc3nc(N)ncc3C2=O)CC1", "Percent Effect": 2.22},
      {"smiles": "O=C1CC(c2ccccc2C(F)(F)F)c2sc(N3CCOCC3)nc2N1", "note": "(stereo not given)", "Percent Effect": 82.6},
      {"smiles": "Cn1nc2c(cc1=O)CN(Cc1nc(C3CC3)no1)CC2", "Percent Effect": 8.16},
      {"smiles": "O=C(NC1CCCC1)[C@H]1CC[C@@H]2[C@@H](CCN2c2ncc(F)cn2)O1", "Percent Effect": -0.28},
      {"smiles": "COCCN1CCC(CNC(=O)c2c[nH]c(=O)c(Cl)c2)CC1", "Percent Effect": 2.11},
      {"smiles": "CC(C)c1ncc2c(n1)CN(CC1CCCCO1)CC2", "note": "(stereo not given)", "Percent Effect": 2.58},
      {"smiles": "Cn1cc(NC(=O)N2CCC(CN3CCCC3)CC2)ccc1=O", "Percent Effect": 0.985},
      {"smiles": "CC(C)Oc1ccccc1C1CC(=O)Nc2nc(N3CCOCC3)sc21", "note": "(stereo not given)", "Percent Effect": 82.6},
      {"smiles": "CNc1nc2c(s1)C(c1ccc(F)cc1Cl)CC(=O)N2", "note": "(stereo not given)", "Percent Effect": 82},
      {"smiles": "Cn1cc(NC(=O)N2CCCC2c2ccccn2)ccc1=O", "note": "(stereo not given)", "Percent Effect": 78.9},
      {"smiles": "COCCN1CCO[C@@H]2CN(Cc3ccc(C)o3)C[C@@H]2C1", "Percent Effect": 3.96},
      {"smiles": "O=c1[nH]nc(-c2cccs2)c2sc(N3CCOCC3)nc12", "Percent Effect": 7.56},
      {"smiles": "COC(=O)c1ccc2ccn(CC3CCCO3)c(=O)c2c1", "note": "(stereo not given)", "Percent Effect": 12.9},
      {"smiles": "CCCN(C(=O)c1cccnc1)c1nc2c(s1)CCc1c-2cnn1C", "Percent Effect": 44},
      {"smiles": "COCCN1CCO[C@H]2CN(Cc3cccc(C)n3)C[C@H]21", "Percent Effect": 2.71},
      {"smiles": "CNC(=O)[C@@H]1C[C@H]2CN(Cc3csc(C)n3)C[C@H]2N1C(C)C", "Percent Effect": 4.1},
      {"smiles": "CO[C@@H]1CCN(S(=O)(=O)c2cccnc2)[C@@H]2CN(CC3CC3)C[C@@H]21", "Percent Effect": 4.3},
      {"smiles": "c1coc(-c2nc3c(c(N4CCCN5CCC[C@H]5C4)n2)CCNCC3)c1", "Percent Effect": 0.644},
      {"smiles": "CNc1nc2c(s1)C(c1cc(Cl)ccc1F)CC(=O)N2", "note": "(stereo not given)", "Percent Effect": 44.9},
      {"smiles": "CC(C)CN1Cc2nc(N)ncc2C1=O", "Percent Effect": 91.2},
      {"smiles": "Cc1ccc(-c2ccc(C3CNCCO3)nc2)cc1", "note": "(stereo not given)", "Percent Effect": 5.24},
      {"smiles": "COc1cccc(C2SCC(=O)Nc3ccsc32)c1OC", "note": "(stereo not given)", "Percent Effect": 1.9},
      {"smiles": "COC[C@@]12CC[C@@H](N3CCOCC3)C[C@H]1CCN(c1nc(CO)cs1)C2", "Percent Effect": 10.3},
      {"smiles": "CCn1ncnc1C1CC(=O)NCc2nc(N3CCOCC3)sc21", "note": "(stereo not given)", "Percent Effect": 0.366},
      {"smiles": "O=C(N1CCCC1)N1C[C@H]2CCC[C@@]2(COCc2ccccn2)C1", "Percent Effect": 2.76},
      {"smiles": "COCC(=O)N1C[C@H]2CCC[C@@]2(COC)C1", "Percent Effect": 3.43},
      {"smiles": "O=C(c1c[nH]nn1)N1CCCC1C1CCCCC1", "note": "(stereo not given)", "Percent Effect": 85.6},
      {"smiles": "Fc1cccc(CCN(c2ccc3nnnn3n2)C2CC2)c1", "Percent Effect": 5.52},
      {"smiles": "CC(C)CS(=O)(=O)N1C[C@H]2C[C@H](C(=O)Nc3cccnc3)[C@@H](C1)O2", "Percent Effect": -0.957},
      {"smiles": "CC(C)CN1Cc2nc(N3CCC(O)CC3)ncc2C1=O", "Percent Effect": 4.55},
      {"smiles": "c1cnnc(N[C@@H]2CC[C@@H]3CN(Cc4c[nH]c5ccccc45)C[C@@H]32)c1", "Percent Effect": 0.669},
      {"smiles": "CCCn1cc(NC(=O)c2ccc(NC(=O)NC3CC3)cc2)ccc1=O", "Percent Effect": 3.05},
      {"smiles": "CC(NC(=O)C1=NN(C)C(=O)CC1)c1ccccc1Cl", "note": "(stereo not given)", "Percent Effect": 7.44},
      {"smiles": "Cn1ncc2c1NC(=O)CC2c1ccccc1Cl", "note": "(stereo not given)", "Percent Effect": 6.28},
      {"smiles": "CNc1nc2c(s1)C(c1cccc(F)c1F)CC(=O)N2", "note": "(stereo not given)", "Percent Effect": 50.5},
      {"smiles": "CCCN(C(=O)COC)c1nc2c(s1)CCc1c-2cnn1C", "Percent Effect": 74.8},
      {"smiles": "O=c1[nH]c2c(c(=O)n1C1CCCCC1)CCC2Nc1ccccn1", "note": "(stereo not given)", "Percent Effect": 28.1},
      {"smiles": "O=C1C[C@H]2[C@@H](CCN2C(=O)Cc2cccs2)N1Cc1ccncc1", "Percent Effect": 3.5},
      {"smiles": "Cc1noc(C)c1CN1CC[C@H]2C[C@H](c3nccs3)O[C@@H]2C1", "Percent Effect": -0.715},
      {"smiles": "COc1ccc(C2CC(=O)Nc3nc(N4CCOCC4)sc32)c(OC)c1", "note": "(stereo not given)", "Percent Effect": 86.4},
      {"smiles": "COCCNC(=O)[C@H]1C[C@@H]2CCN(CCc3ccccc3)C[C@@H]2O1", "Percent Effect": 1.68},
      {"smiles": "O=C([C@H]1COC[C@H]2CN(c3ccncn3)C[C@H]21)N1CCCC1", "Percent Effect": -3.71},
      {"smiles": "Cn1nc2c(cc1=O)CN(Cc1nc(-c3cccnc3)no1)CC2", "Percent Effect": -1.07},
      {"smiles": "c1cnc2c(-c3nccn3C[C@@H]3CCCN4CCCC[C@H]34)cccc2c1", "Percent Effect": 1.5},
      {"smiles": "CCCn1nc2c(cc1=O)CN(CC1CCCCO1)CC2", "note": "(stereo not given)", "Percent Effect": 8.29},
      {"smiles": "CS(=O)(=O)NC[C@@H]1OC[C@H]2CN(Cc3ccccc3)CC[C@H]21", "Percent Effect": 3.37},
      {"smiles": "O=S1(=O)C[C@@H]2[C@H](C1)N(Cc1ccoc1)CCN2Cc1ccncc1", "Percent Effect": 8.97},
      {"smiles": "COc1ccc(CN2C[C@@H]3COC[C@@H](CC(=O)N4CCCC4)[C@@H]3C2)cc1", "Percent Effect": 4.49},
      {"smiles": "COC(=O)c1ccc2ccn(CC3COCCO3)c(=O)c2c1", "note": "(stereo not given)", "Percent Effect": 26.4},
      {"smiles": "COC[C@@]12CCO[C@@H]1CCN(Cc1ccccc1OC)C2", "Percent Effect": 6.78},
      {"smiles": "COCCN1C[C@H]2CCC[C@@H](CNc3ncccn3)[C@H]2C1", "Percent Effect": 5},
      {"smiles": "COc1ccc(C2CCCN2c2nnc(C)s2)c(OC)c1", "note": "(stereo not given)", "Percent Effect": -1.09},
      {"smiles": "Cn1cc(NC(=O)N2CCCC2c2cccnc2)ccc1=O", "note": "(stereo not given)", "Percent Effect": 4.14},
      {"smiles": "O=C1CC(c2ccccc2Br)c2sc(N3CCOCC3)nc2N1", "note": "(stereo not given)", "Percent Effect": 60.1},
      {"smiles": "Fc1ccccc1CN1C[C@@H]2OCCN(c3ncccn3)[C@@H]2C1", "Percent Effect": -1.46}
    ]}
  ]
}
